ChEMBL document CHEMBL1961873, “Compounds: GSK PKIS; Assays: Nanosyn kinase panel” (2012)

How the values were obtained:
[1] = target: T1, Inhibitor of nuclear factor kappa-B kinase subunit epsilon (Homo sapiens) (UniProt Q14164); conditions: at 1 µM;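 further: reported values are averaged percent inhibition figures against human IKKε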
T1 sequence (whole entry): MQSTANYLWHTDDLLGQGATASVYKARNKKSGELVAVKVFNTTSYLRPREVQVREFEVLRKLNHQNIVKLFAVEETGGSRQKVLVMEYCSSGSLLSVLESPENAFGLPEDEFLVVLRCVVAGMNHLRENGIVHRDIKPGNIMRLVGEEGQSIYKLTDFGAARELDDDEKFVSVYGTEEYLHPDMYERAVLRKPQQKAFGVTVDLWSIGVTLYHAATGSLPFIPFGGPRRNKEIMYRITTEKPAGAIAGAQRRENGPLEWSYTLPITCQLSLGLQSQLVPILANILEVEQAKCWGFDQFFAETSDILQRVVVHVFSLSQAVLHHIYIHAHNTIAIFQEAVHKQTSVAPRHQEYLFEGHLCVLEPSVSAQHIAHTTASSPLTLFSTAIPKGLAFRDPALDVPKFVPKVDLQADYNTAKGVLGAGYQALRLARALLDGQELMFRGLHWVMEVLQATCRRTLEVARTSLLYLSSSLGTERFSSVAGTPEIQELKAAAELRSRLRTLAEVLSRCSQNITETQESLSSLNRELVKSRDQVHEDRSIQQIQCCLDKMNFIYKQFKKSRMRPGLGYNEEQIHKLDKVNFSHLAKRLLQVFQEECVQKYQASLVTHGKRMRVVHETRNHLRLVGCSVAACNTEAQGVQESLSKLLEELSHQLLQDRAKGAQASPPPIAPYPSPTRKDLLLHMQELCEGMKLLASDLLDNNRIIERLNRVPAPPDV

[2] = target: T2, Serine/threonine-protein kinase Nek1 (Homo sapiens) (UniProt Q96PY6); conditions: at 0.1 µM
T2 sequence (whole entry): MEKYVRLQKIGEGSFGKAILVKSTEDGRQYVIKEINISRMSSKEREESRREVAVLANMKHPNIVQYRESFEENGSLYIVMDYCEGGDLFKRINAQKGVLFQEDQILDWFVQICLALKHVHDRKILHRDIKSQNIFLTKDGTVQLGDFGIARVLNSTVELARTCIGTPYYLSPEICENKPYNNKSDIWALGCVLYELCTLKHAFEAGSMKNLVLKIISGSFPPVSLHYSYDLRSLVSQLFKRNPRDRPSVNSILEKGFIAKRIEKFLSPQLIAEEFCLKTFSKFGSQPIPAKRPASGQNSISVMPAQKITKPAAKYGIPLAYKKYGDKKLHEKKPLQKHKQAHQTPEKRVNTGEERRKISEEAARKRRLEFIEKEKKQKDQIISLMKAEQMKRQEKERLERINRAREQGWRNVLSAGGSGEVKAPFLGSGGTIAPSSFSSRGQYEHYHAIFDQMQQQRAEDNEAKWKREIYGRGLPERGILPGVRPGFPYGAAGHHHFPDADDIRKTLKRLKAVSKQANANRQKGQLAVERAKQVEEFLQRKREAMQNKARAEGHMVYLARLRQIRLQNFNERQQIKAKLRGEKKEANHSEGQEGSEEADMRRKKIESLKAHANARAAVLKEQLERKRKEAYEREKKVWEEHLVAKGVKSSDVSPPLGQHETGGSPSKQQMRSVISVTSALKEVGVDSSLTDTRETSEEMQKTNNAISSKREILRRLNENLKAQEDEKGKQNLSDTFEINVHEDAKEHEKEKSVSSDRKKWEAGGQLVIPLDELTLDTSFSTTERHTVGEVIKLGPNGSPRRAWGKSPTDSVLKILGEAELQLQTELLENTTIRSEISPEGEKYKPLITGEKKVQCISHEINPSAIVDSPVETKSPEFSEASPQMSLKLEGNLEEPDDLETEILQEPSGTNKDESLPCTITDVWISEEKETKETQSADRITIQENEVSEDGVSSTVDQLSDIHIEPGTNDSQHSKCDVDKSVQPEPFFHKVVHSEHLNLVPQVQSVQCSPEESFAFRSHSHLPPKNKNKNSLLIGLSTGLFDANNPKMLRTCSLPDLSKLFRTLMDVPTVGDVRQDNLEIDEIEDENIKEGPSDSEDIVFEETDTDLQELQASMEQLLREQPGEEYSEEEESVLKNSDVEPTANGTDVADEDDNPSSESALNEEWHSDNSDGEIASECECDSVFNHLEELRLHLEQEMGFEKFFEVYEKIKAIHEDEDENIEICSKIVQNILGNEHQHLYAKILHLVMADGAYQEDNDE

[3] = target: T2, Serine/threonine-protein kinase Nek1 (Homo sapiens); conditions: at 1 µM
[4] = target: T3, Serine/threonine-protein kinase Nek2 (Homo sapiens) (UniProt P51955); conditions: at 0.1 µM
T3 sequence (whole entry): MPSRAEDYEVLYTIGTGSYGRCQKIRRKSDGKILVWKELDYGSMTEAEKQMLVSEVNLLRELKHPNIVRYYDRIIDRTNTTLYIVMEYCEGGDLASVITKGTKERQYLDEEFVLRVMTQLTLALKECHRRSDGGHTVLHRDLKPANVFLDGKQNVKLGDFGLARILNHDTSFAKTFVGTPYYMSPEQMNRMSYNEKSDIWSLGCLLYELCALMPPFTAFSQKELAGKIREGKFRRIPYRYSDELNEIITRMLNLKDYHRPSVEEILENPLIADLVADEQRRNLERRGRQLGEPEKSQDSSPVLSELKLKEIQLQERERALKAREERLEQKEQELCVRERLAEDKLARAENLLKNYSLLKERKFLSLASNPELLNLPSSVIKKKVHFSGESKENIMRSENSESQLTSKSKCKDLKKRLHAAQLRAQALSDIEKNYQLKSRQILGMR

[5] = target: T3, Serine/threonine-protein kinase Nek2 (Homo sapiens); conditions: at 1 µM
[6] = target: Serine/threonine-protein kinase Nek6 (Homo sapiens) (UniProt Q9HC98); conditions: at 0.1 µM
[7] = target: Serine/threonine-protein kinase Nek6 (Homo sapiens) (UniProt Q9HC98); conditions: at 1 µM
[8] = target: Serine/threonine-protein kinase Nek7 (Homo sapiens) (UniProt Q8TDX7); conditions: at 0.1 µM
[9] = target: Serine/threonine-protein kinase Nek7 (Homo sapiens) (UniProt Q8TDX7); conditions: at 1 µM
[10] = target: T4, Serine/threonine-protein kinase Nek9 (Homo sapiens) (UniProt Q8TD19); conditions: at 0.1 µM
T4 sequence (whole entry): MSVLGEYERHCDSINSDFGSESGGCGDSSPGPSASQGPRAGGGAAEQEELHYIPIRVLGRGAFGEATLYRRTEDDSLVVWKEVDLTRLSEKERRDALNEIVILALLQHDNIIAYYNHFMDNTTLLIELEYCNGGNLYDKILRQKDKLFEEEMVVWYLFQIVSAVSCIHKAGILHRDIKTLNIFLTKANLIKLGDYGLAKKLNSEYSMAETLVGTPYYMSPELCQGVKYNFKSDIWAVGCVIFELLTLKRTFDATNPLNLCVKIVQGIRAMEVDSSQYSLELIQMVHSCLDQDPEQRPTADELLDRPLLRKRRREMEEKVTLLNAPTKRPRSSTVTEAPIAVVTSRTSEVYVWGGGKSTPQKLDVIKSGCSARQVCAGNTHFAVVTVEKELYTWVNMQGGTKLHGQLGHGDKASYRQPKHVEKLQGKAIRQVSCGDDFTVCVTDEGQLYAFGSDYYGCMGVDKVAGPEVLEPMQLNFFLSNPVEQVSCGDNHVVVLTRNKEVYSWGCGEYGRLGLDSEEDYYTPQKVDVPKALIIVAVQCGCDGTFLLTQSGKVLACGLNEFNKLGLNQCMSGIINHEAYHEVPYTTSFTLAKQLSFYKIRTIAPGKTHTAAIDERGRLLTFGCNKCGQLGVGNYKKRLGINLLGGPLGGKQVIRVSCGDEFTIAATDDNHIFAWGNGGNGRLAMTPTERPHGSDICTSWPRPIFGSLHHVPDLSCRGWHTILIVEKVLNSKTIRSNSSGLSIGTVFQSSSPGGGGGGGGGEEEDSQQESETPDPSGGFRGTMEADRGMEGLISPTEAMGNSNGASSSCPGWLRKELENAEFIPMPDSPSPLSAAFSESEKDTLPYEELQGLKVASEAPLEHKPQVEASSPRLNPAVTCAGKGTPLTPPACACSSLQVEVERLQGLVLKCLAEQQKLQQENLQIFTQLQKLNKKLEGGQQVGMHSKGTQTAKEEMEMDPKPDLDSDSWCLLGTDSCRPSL

[11] = target: T4, Serine/threonine-protein kinase Nek9 (Homo sapiens); conditions: at 1 µM
[12] = target: Serine/threonine-protein kinase PLK1 (Homo sapiens) (UniProt P53350); conditions: at 0.1 µM
[13] = target: Serine/threonine-protein kinase PLK1 (Homo sapiens) (UniProt P53350); conditions: at 1 µM
[14] = target: T5, Dual specificity protein kinase TTK (Homo sapiens) (UniProt P33981); conditions: at 0.1 µM
T5 sequence (whole entry): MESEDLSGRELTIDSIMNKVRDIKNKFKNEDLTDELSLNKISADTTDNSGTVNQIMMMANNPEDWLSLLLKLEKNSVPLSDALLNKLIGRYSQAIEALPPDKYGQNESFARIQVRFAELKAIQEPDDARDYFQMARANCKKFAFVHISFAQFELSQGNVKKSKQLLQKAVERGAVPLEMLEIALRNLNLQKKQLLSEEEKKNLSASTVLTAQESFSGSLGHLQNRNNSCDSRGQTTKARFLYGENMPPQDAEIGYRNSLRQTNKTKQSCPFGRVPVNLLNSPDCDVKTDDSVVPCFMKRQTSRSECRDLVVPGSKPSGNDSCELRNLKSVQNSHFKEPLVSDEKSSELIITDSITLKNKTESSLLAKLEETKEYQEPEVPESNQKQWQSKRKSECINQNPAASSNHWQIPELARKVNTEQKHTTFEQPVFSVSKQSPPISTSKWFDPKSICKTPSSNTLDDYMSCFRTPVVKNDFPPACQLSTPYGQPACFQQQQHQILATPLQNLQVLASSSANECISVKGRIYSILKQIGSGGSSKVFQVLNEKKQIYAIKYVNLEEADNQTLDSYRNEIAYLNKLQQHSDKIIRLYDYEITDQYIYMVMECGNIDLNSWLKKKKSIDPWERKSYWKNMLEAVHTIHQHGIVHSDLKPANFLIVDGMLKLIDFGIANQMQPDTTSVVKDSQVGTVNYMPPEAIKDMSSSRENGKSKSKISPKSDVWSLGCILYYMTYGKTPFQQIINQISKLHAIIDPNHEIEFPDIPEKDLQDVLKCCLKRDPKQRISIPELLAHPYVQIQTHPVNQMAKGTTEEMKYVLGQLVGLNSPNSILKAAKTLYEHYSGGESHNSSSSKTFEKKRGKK

[15] = system: T6, Receptor-type tyrosine-protein kinase FLT3 (Homo sapiens), P36888 [D835Y]; conditions: at 1 µM
T6 sequence (whole entry): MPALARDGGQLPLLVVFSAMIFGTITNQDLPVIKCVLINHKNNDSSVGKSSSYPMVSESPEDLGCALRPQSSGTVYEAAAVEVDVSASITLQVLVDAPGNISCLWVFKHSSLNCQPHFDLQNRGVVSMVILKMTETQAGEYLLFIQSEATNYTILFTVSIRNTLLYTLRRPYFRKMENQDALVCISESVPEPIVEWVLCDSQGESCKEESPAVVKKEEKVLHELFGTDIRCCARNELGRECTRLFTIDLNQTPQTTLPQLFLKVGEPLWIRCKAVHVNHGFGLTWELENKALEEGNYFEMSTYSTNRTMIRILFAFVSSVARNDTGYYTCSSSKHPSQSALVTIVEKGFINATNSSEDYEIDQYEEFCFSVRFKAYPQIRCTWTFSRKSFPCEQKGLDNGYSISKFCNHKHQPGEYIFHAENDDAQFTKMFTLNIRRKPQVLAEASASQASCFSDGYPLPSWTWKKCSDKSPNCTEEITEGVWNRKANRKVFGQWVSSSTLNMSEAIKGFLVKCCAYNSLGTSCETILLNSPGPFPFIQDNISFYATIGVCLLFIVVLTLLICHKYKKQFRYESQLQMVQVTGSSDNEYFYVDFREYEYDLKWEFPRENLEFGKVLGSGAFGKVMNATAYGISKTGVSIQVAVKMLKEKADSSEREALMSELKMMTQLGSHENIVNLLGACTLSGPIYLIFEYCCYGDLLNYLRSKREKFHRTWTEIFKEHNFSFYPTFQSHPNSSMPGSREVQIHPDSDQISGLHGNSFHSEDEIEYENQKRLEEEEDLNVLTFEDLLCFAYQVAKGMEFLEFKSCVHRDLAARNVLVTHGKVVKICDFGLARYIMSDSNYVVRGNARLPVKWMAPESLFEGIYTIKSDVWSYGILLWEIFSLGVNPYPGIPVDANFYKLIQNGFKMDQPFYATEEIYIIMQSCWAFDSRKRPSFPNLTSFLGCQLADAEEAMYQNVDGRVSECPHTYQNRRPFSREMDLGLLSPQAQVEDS

[16] = target: Vascular endothelial growth factor receptor 3 (Homo sapiens) (UniProt P35916); conditions: at 0.1 µM
[17] = target: Vascular endothelial growth factor receptor 3 (Homo sapiens) (UniProt P35916); conditions: at 1 µM
[18] = target: Macrophage colony-stimulating factor 1 receptor (Homo sapiens) (UniProt P07333); conditions: at 0.1 µM
[19] = target: Macrophage colony-stimulating factor 1 receptor (Homo sapiens) (UniProt P07333); conditions: at 1 µM
[20] = target: Tyrosine-protein kinase Fyn (Homo sapiens) (UniProt P06241); conditions: at 0.1 µM
Chain of Tyrosine-protein kinase Fyn (Homo sapiens) (P06241 2-537 limits assumed): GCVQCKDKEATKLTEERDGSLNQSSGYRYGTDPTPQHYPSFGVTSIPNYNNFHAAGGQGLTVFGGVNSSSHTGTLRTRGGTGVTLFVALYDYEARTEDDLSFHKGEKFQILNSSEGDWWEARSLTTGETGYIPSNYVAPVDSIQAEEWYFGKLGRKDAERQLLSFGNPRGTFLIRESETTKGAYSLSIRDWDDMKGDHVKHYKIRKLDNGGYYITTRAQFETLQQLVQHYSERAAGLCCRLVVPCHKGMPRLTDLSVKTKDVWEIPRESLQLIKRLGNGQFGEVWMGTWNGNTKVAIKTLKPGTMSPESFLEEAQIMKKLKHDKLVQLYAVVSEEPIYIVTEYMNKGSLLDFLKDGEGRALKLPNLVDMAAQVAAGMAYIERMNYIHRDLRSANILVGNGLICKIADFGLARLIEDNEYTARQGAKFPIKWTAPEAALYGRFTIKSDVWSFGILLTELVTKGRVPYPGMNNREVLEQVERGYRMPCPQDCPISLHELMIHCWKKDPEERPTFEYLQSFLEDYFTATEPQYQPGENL

Chain of Macrophage colony-stimulating factor 1 receptor (Homo sapiens) (P07333 whole entry): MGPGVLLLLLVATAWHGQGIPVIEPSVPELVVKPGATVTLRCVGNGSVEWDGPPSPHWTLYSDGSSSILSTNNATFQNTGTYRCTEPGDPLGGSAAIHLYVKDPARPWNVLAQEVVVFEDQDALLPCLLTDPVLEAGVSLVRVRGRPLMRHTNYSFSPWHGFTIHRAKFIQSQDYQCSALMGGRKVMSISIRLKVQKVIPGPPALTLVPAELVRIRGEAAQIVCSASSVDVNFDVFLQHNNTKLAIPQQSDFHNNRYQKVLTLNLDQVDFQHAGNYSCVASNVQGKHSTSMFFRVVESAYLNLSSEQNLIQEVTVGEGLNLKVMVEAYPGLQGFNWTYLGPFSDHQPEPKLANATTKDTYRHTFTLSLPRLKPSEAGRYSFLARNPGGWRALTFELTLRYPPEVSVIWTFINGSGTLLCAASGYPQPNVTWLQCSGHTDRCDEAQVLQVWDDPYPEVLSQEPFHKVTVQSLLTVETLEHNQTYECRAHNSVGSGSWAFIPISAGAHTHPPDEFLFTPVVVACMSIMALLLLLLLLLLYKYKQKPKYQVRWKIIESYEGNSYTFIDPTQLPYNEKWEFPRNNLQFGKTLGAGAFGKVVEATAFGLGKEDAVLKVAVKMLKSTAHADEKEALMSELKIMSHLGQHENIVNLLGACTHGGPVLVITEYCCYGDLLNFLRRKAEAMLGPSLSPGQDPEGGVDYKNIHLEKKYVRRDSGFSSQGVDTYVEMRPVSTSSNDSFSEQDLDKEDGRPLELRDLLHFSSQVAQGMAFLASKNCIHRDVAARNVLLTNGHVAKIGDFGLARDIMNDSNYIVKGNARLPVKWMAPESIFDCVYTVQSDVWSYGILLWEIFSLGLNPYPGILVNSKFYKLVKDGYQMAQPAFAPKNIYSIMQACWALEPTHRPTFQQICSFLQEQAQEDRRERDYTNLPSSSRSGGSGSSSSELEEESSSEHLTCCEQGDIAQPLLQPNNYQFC
Chain of Vascular endothelial growth factor receptor 3 (Homo sapiens) (P35916 whole entry): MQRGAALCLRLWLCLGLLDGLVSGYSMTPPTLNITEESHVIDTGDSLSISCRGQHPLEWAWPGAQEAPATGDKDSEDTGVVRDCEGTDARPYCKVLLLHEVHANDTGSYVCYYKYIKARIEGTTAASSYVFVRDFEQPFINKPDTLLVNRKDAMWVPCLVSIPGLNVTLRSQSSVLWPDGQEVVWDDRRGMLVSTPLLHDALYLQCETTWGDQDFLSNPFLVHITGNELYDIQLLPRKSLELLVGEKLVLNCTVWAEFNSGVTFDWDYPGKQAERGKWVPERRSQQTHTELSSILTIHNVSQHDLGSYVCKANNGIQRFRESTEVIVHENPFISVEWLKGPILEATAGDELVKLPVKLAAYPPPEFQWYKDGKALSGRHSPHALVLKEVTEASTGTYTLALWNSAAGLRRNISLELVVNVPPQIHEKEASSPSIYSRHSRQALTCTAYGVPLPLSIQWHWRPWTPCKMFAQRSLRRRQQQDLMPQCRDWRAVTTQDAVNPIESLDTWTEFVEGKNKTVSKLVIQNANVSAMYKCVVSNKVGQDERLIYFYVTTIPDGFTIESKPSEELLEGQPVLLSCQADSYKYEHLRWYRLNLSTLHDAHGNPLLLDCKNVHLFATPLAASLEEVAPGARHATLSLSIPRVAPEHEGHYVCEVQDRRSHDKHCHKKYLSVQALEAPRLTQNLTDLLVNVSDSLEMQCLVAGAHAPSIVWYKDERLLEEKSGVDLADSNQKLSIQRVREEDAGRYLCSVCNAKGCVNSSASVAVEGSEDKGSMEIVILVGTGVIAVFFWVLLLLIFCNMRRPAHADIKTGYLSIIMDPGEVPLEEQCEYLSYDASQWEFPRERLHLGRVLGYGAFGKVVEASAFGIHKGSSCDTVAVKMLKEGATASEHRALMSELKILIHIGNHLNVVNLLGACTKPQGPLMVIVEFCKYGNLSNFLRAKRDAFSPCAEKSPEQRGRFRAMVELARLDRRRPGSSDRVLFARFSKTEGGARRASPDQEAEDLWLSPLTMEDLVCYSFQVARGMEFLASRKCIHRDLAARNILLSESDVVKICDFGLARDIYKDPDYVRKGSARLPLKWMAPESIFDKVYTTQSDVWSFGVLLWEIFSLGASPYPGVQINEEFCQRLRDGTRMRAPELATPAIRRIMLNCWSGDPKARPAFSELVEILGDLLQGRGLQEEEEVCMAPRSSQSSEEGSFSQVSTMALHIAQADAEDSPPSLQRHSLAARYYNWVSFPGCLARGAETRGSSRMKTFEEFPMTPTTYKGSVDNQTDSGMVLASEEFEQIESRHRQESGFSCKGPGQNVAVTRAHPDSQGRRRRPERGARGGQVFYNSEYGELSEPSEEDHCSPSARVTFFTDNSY
Chain of Serine/threonine-protein kinase Nek6 (Homo sapiens) (Q9HC98 whole entry): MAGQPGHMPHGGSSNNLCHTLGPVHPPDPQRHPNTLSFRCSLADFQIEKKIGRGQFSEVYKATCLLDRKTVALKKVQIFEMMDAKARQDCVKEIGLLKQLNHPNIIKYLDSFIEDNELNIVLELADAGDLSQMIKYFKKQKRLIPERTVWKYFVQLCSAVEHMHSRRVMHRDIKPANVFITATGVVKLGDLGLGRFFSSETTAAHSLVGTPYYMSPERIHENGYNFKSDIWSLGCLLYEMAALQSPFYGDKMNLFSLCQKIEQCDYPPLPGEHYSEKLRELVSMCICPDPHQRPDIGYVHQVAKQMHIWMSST
Chain of Serine/threonine-protein kinase PLK1 (Homo sapiens) (P53350 whole entry): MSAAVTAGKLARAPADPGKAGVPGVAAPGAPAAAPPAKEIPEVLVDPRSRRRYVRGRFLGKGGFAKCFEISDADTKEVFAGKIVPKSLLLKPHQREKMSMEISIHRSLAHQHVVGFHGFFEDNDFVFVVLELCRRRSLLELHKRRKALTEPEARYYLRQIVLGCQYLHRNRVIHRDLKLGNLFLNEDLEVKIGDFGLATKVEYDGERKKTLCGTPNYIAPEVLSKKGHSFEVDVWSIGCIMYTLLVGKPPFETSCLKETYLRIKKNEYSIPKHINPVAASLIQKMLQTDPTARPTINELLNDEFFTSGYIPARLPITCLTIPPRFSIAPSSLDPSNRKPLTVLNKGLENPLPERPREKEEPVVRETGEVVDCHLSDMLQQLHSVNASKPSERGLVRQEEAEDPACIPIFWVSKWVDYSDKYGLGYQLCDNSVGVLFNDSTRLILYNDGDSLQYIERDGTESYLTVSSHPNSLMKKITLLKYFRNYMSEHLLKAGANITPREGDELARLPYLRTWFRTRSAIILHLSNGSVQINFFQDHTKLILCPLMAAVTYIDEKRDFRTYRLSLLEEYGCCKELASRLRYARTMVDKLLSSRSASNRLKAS
Chain of Serine/threonine-protein kinase Nek7 (Homo sapiens) (Q8TDX7 whole entry, looked up): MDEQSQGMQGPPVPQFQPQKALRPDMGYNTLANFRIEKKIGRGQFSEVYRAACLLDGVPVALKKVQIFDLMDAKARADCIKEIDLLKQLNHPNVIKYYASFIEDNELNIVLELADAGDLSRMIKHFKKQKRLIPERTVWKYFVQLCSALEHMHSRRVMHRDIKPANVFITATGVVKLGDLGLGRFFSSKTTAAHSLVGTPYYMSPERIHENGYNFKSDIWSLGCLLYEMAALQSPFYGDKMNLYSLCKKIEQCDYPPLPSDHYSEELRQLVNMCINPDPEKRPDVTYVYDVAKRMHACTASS

Fc1ccc(-c2nn3ccccc3c2-c2ccncc2)cc1
inhibition [1]: 0.04% | inhibition [2]: 1.98% | inhibition [3]: 1.91% | inhibition [4]: 1.2% | inhibition [5]: 1.45% | inhibition [6]: 0.37% | inhibition [7]: 1.47% | inhibition [8]: 3.72% | inhibition [9]: 2.56% | inhibition [10]: 5.49% | inhibition [11]: 1.86% | inhibition [12]: 1.11% | inhibition [13]: 0.66% | inhibition [14]: 1.74% | inhibition [15]: 1.27% | inhibition [16]: -0.54% | inhibition [17]: 1.83% | inhibition [18]: -0.59% | inhibition [19]: 7.67% | inhibition [20]: 0.52%
